The entries come from a sample that favours hits as a whole.
CHX counter: counter-screen for Shiga toxin inhibitors: cycloheximide protein synthesis inhibition; cell reporter, cycloheximide protein synthesis inhibition counterscreen; max response, %; hit rate 12% among 300,000; AID 2314; in the data active = max response mostly above about 13%, no sharp cut-off; inactive = mostly below about 14%; note: read at 38.3 µM for the half of the compounds with a filed dose
RE007 growth inh: less growth of the S. pombe RE007 Vpr strain; S. pombe RE007 Vpr strain, BacTiter-Glo ATP luminescence, 24 h; Potency, µM (series often up to 92.2 µM), most hits filed as inhibitors; hit rate 0.21% among 360,000; AID 651644; active = well fitted falling curve with a large enough effect; inconclusive = small, poorly fitted or top-dose-only effect; inactive = no such curve, though single readings can be large or run the other way; note: nearly all actives have a fitted effect of over 50% in size
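Fission yeast strain RE007, carrying one chromosomally integrated HIV-1 vpr copy, was seeded at OD 0.01 in PMG+AL medium with 23 nL pinned compound. After 24 h at 30 °C and 99% humidity, viability was read by BacTiter-Glo luminescence.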
Shiga toxin inh: blocks Shiga toxin action in Vero cells; inhibition, % at 38.7 µM; AID 2315; Vero cells, Shiga toxin protein synthesis inhibition reporter; hit rate 9.2% among 290,000; in the data active = inhibition mostly above about 28%, no sharp cut-off; inactive = mostly below about 43%
LmPK inh: inhibitors of Leishmania mexicana pyruvate kinase | purified LmPK, Kinase-Glo ATP luminescence, 1 h | Potency, µM (titrated, usually from 57.5 µM), usual class: inhibitors | hit rate 0.37% among 290,000 | AID 1721
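qHTS format; LmPK 0.1 nM; substrates PEP 0.5 mM and ADP 0.1 mM. One-hour room-temperature incubation, then coupled luciferase luminescence; 0.5 nM enzyme wells mark activation.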
FBPA Giardia inh: Giardia lamblia aldolase inhibition. purified Giardia FBPA. Potency, µM (titrated, usually from 59.6 µM), usual class: inhibitors. AID 2451. A8B2U2. hit rate 0.71% among 290,000; note: nearly all actives have a fitted effect of over 55% in size
Target sequence (A8B2U2 whole entry, looked up): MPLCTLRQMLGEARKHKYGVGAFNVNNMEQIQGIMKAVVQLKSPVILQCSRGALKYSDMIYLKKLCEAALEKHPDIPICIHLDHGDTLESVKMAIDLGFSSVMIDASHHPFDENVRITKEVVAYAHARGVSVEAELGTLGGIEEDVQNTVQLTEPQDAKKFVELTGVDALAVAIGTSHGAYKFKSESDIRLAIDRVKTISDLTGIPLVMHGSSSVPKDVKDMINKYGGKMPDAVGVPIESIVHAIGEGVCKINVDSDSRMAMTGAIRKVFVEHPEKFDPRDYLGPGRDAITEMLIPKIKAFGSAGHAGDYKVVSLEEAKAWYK
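Giardia FBPA (40 nM reagent) was preincubated 10 min at RT with compound (up to 57.5 uM final), then substrate plus GAPDH/TPI/NAD/arsenate coupling system with diaphorase/resazurin was added; resorufin fluorescence (525/598 nm) was read after 20 min.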
TbPYK inhibitor: blocks Trypanosoma brucei pyruvate kinase | TbPYK enzyme, Kinase-Glo Plus ATP luminescence, 45 min | Potency, µM (series often up to 76.8 µM), usual class: inhibitors | hit rate 0.12% among 410,000; note: nearly all actives have a fitted effect of over 50% in size
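TbPYK + substrate in 50 mM TEA pH 7.2, 100 mM KCl, 10 mM MgCl2, 0.05% BSA, 0.01% Tween-20; cpd pinned; ADP 130 uM final; 45 min RT; Kinase-Glo Plus 10 min; luminescence endpoint.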
Large screens that a line does not name were inactive. Unless noted, calls come from the whole dose curve; as a rule, active = well fitted curve in the direction sought with a large enough effect; inconclusive = small, poorly fitted or top-dose-only effect, or another doubt; inactive = no such curve, though single readings can be large; an effect the other way counts as inactive or inconclusive.

c1ccc(-c2cn(CC3CCCCC3)nn2)cc1	CHX counter 37, Shiga toxin inh 45
O=c1[nH]c2cc3c(cc2cc1CN(CC1CCCO1)S(=O)(=O)c1ccc(Cl)cc1)OCCO3 (stereo not given)	CHX counter 67, Shiga toxin inh 183
COc1cc(C2C3=C(CCCC3=O)Nc3ccc4ncccc4c32)ccc1O (stereo not given)	CHX counter 14.6
COc1ccc2c(c1OC)C(=O)OC2Nc1nc(-c2cc3ccccc3oc2=O)cs1 (stereo not given)	CHX counter 59, RE007 growth inh inconclusive, Shiga toxin inh 68, LmPK inh 22µM
O=[N+]([O-])c1ccccc1/C=N/NC1=NCCCCC1	CHX counter 77, Shiga toxin inh 43
O=C(N/N=C/c1cccc2ccccc12)c1cccs1	CHX counter 73, Shiga toxin inh 87
N/C(=N\OC(=O)Cc1ccc(Cl)cc1)c1cccnc1	CHX counter 15
COc1cc(NC(=O)COC(=O)c2ccc(C)c(S(=O)(=O)N3CCCCC3)c2)c(C)cc1[N+](=O)[O-]	CHX counter 71.7, Shiga toxin inh 57.3
CN(Cc1cn[nH]c1-c1ccc(-c2ccccc2)cc1)CC1CCOCC1	CHX counter 17
CCC(=O)Nc1ccccc1C(=O)OCc1ccc(C(=O)c2ccccc2)cc1	CHX counter 25.3
CCOCCCNS(=O)(=O)c1ccccc1	none
O=C(N/N=C/c1cccc2nccnc12)c1ccncc1	FBPA Giardia inh inconclusive
Cc1ccc(CNC(=O)Nc2ccccc2)cc1	CHX counter 33, Shiga toxin inh 123
CN(C)c1ccc(/C=N/n2c(-c3cccnc3)n[nH]c2=S)cc1	TbPYK inhibitor 2.8µM
CCOc1ccc2nc(N3CCC(C(=O)Nc4nnc(CC)s4)CC3)sc2c1	CHX counter 81, Shiga toxin inh 167
CCCCc1noc2c1/C(=N\O)CC(c1ccccc1)C2 (stereo not given)	CHX counter 22
Cc1nnc(SCC(=O)N2N=C(c3ccc(Cl)cc3)CC2c2ccco2)[nH]c1=O (stereo not given)	CHX counter 18, RE007 growth inh inconclusive
CCCOC1CCCN(C(=O)c2cc(COc3ccc(-n4cncn4)cc3)on2)C1 (stereo not given)	CHX counter 37.6, Shiga toxin inh 62.6
Cc1nc(NC(=O)c2cccnc2)ccc1Br	CHX counter 31.8, Shiga toxin inh 57.5
COc1ccc(-c2n[nH]c(=S)n2-c2ccc(Br)cc2)cc1OC	LmPK inh 18µM, TbPYK inhibitor 4µM
Cc1cccc(N(C(=O)Cc2cccs2)C(C(=O)NC2CCCC2)c2ccncc2)c1 (stereo not given)	none
Cc1cc(C)cc(NC(=O)c2cc(S(=O)(=O)N3CCCCC3)c[nH]2)c1	none (no result: CHX counter, RE007 growth inh, Shiga toxin inh, LmPK inh, FBPA Giardia inh)
O=C(CSc1ccccn1)N/N=C/c1c[nH]c2ccccc12	CHX counter 14
Cn1ccnc1C(=O)c1ccc(S(=O)(=O)N2CCCC2)cc1	CHX counter 13.8
Cc1ccc(-n2ncc3c(N4CCN(C)CC4)ncnc32)cc1	none (no result: CHX counter, RE007 growth inh, Shiga toxin inh, LmPK inh, FBPA Giardia inh)
Cc1ccc(C(=O)N/N=C\c2ccc(OC(=O)c3cccs3)cc2)cn1	none
Cc1nnc(NC(=O)c2cccc(NC(=O)C(C)C)c2)s1	none
O=C(N/N=C/C=C/c1ccccc1)c1n[nH]c2c1CCC2	CHX counter 15
CC(C)c1cc2cc3ccc(=O)oc3cc2o1	CHX counter 32.9, Shiga toxin inh 64.4
Clc1ccccc1-c1nnc(-c2ccc3c(c2)OCO3)o1	CHX counter 29, Shiga toxin inh 93
CCN(CC)c1ccc(NC(=O)c2cccnc2)cc1	CHX counter 39, Shiga toxin inh 61
CCc1ccc(NC(=O)c2sc3nc4n(c(=O)c3c2C)CCC4)cc1	CHX counter 29, Shiga toxin inh 36 (no result: FBPA Giardia inh)
Cc1ccc(-n2c(C)cc(C(=O)COC(=O)C3=NNC(=O)CC3)c2C)cc1	none
CN(C)c1cccc(C(=O)OCC(=O)N(C)c2ccccc2)c1	none
CC(CNC(=O)Cn1ccc2cc(S(=O)(=O)N3CCCCC3)ccc21)c1ccccc1 (stereo not given)	none (no result: CHX counter, RE007 growth inh, Shiga toxin inh, LmPK inh, FBPA Giardia inh)
COc1ccc2nc3c(nc2c1)CCCC3	CHX counter 33
O=C(CSc1ccccn1)N/N=C/c1ccccc1[N+](=O)[O-]	CHX counter 38, Shiga toxin inh 38
O=C(NCC(c1cccnc1)N1CCc2ccccc21)c1cccc(F)c1 (stereo not given)	none (no result: CHX counter, RE007 growth inh, Shiga toxin inh, LmPK inh, FBPA Giardia inh)

Screening data as filed in PubChem.
